The record followed here is paper PMC7819943, “Rice protein-binding microarrays: a tool to detect cis-acting elements near promoter regions in rice”.

The full ranking holds about 35,000 sequences; the median of “fluorescence intensity (a.u.)” is about 10,000, and the highest 2% start at about 52,000. Shown is part of a subset that was picked to be rich in the highest values.

This experiment addresses T1, OsWOX13 (Oryza sativa, UniProt Q5QMM3 1-267).
T1 sequence: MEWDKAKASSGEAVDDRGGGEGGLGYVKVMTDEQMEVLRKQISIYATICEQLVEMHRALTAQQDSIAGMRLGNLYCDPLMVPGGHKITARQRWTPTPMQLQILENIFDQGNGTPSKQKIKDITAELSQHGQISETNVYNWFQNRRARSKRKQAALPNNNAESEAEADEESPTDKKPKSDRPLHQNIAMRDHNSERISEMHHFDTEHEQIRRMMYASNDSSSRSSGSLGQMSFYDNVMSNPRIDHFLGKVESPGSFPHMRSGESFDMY
The experiment can be described thus: protein-binding microarray (RPBM); PBS, 2% BSA, 51.3 ng/ul salmon testes DNA, 50 uM zinc acetate, 200 nM TF, 25 C, 1 h; high values mean tight binding. To be noted: protein: recombinant; tags: N-terminal polyhistidine and DsRed monomer fusion (pET32a); label: CyDye5-dUTP incorporated in the synthesized complementary strand; 3' TTTTT single-stranded linker to array surface; dsDNA, one strand shown. In outline:
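The binding signal is fluorescence intensity per feature, in arbitrary units, read on an Axon 4000B scanner. Polyhistidine- and DsRed-tagged transcription factors (N-terminal fusions) from E. coli BL21-CodonPlus were purified on Ni–NTA and applied at 200 nM for 1 h at 25 °C to a double-stranded, BSA-blocked custom Agilent array in buffer with 50 µM zinc acetate.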
As for “GTGATCACCCTTTGATTGACCCGCACCCGCATCCCTTTCCCGGAGTCACCTAGTGCAG”, the binding signal is 35500 fluorescence intensity (a.u.).

Take “GTGCTCTTGATTGGCACATGAGCCTTGGCGGCGGTGACCTCGGAGTCACCTAGTGCAG”: the binding signal is 35600 fluorescence intensity (a.u.).

With “AACAATTTGATCAAGAGTTGACCGAGATAATCCCACTTGCCGGAGTCACCTAGTGCAG”, the binding signal was 4370 fluorescence intensity (a.u.).

As to “TACAATCACATTCAATTTGAAAAGAGAAGATGGCTCTTGGCGGAGTCACCTAGTGCAG”, the binding signal is 9800 fluorescence intensity (a.u.).

In the case of “AGTGTGATTGATGCACAAACAAACAGCTCAAGTTGAGGCCCGGAGTCACCTAGTGCAG”, the binding signal is 55400 fluorescence intensity (a.u.).

In the case of “TCTAATTGAAATTATTGTGTTTATGTATAAAGACAAATACCGGAGTCACCTAGTGCAG”, the binding signal was 24900 fluorescence intensity (a.u.).

On to “AAGATTGAAGGCAACCAAACCAACAAGGATGGATGCTTCTCGGAGTCACCTAGTGCAG”, for which the binding signal is 16500 fluorescence intensity (a.u.).

For “GTAGTTCTTGATGTATTTCAATTAGAACCTTAATTTTCCACGGAGTCACCTAGTGCAG”, the binding signal is 3390 fluorescence intensity (a.u.).

Regarding “CCACCTCTAATGAAGAGGTGATTGCAACCATTCATCTCTTCGGAGTCACCTAGTGCAG”, the binding signal is 12000 fluorescence intensity (a.u.).

With “TAAGACTAATTATTCTTTTAGTAATAGACGACGTACTCGCCGGAGTCACCTAGTGCAG”, the binding signal was 22300 fluorescence intensity (a.u.).

Consider “AAAGTGACTGAATTTTAAGTCATCGGAAATTTACACGCTCCGGAGTCACCTAGTGCAG”, for which the binding signal was 15400 fluorescence intensity (a.u.).

Turning to “ATGCAGTAATTAATCAATTAACTAATTAACTCACCCCATGCGGAGTCACCTAGTGCAG”, the binding signal is 47800 fluorescence intensity (a.u.).

On to “CAAATTGAAGAGGATGCATGAATTGGATTTGCAGGAGAAGCGGAGTCACCTAGTGCAG”, for which the binding signal is 5250 fluorescence intensity (a.u.).

Turning to “AGCAATGCAACGATTATTAATTTAATTTGCACATGTATTGCGGAGTCACCTAGTGCAG”, the binding signal is 5900 fluorescence intensity (a.u.).

Take “CAGGACTAATTGGGGTTGCAAACTGGGACTACAAACTACTCGGAGTCACCTAGTGCAG”: the binding signal is 28300 fluorescence intensity (a.u.).

On to “GAGCAAAACAATAATTAAATATATTTTGATAATAAATTTGCGGAGTCACCTAGTGCAG”, for which the binding signal is 3560 fluorescence intensity (a.u.).

Consider “TATGATAAAATTGTTACATCATTTACCAGATGATTTAGAACGGAGTCACCTAGTGCAG”, for which the binding signal was 7880 fluorescence intensity (a.u.).

Turning to “GCAGTCCATTAACACGTGATTAATTAAGTATTAGTTAATTCGGAGTCACCTAGTGCAG”, the binding signal is 21800 fluorescence intensity (a.u.).

For the sequence “TAATTAATTATAATTAATTAATCCTACTGGTGCTTTCCTTCGGAGTCACCTAGTGCAG”, the binding signal is 54300 fluorescence intensity (a.u.).

“TGCTTTATTATTTGATTGATTGATCACTTGTTGGATGGGACGGAGTCACCTAGTGCAG”: the binding signal is 64200 fluorescence intensity (a.u.).

On to “TATATAATTTATTTAATTGGATTTACCAGTTTAAGGGGTTCGGAGTCACCTAGTGCAG”, for which the binding signal is 54300 fluorescence intensity (a.u.).

“GTTAATTGATTAGCAAAAGGTACTATACATATATTCTTTTCGGAGTCACCTAGTGCAG”: the binding signal was 33800 fluorescence intensity (a.u.).

As for “TTCTGCTGATTGGAATGACTACAACACTAGAGTTGTCTGTCGGAGTCACCTAGTGCAG”, the binding signal is 56100 fluorescence intensity (a.u.).

Take “AAGTCTAATTAATTCATAATTAGCACATGTTTACTGTAGCCGGAGTCACCTAGTGCAG”: the binding signal is 53800 fluorescence intensity (a.u.).

“ATATGATTAATATTTTATGCGATTAATATTTTATGCGTGACGGAGTCACCTAGTGCAG”: the binding signal is 41400 fluorescence intensity (a.u.).

Consider “TTATCCAAAACGTCAATTAATATAGAACTAGAGTGAGTACCGGAGTCACCTAGTGCAG”, for which the binding signal is 4500 fluorescence intensity (a.u.).

Consider “TAGTTAAATTTCCATTTAACTAGGGATAAATTAAATGGCTCGGAGTCACCTAGTGCAG”, for which the binding signal is 20200 fluorescence intensity (a.u.).

For “ATGCCATCCAATCAAGCCACGACGATCCACAGCCATAGTGCGGAGTCACCTAGTGCAG”, the binding signal is 11500 fluorescence intensity (a.u.).

On to “TGTTGATTATAATTAAACACAACAAACAGACTCGAAGCAACGGAGTCACCTAGTGCAG”, for which the binding signal was 48200 fluorescence intensity (a.u.).

Turning to “ACAGAGAGAGGTAGGTGATTGATAATAAGAAAGAAGGGAACGGAGTCACCTAGTGCAG”, the binding signal was 13000 fluorescence intensity (a.u.).

In the case of “TTCTGATTGATGTCAGGAGTGGCGTGCGTACCAGTGCTGTCGGAGTCACCTAGTGCAG”, the binding signal was 58100 fluorescence intensity (a.u.).

For the sequence “TCAGCTTATTGACTTATATGATTTATAAGCCAATGGATTTCGGAGTCACCTAGTGCAG”, the binding signal was 11100 fluorescence intensity (a.u.).

For the sequence “TATGATTGATTGGAGGGATCAATTAATTACTCATTCTCCACGGAGTCACCTAGTGCAG”, the binding signal is 64700 fluorescence intensity (a.u.).

Regarding “TTTACACTATAATTATATTCACTTATACATTGTAATTACACGGAGTCACCTAGTGCAG”, the binding signal is 13800 fluorescence intensity (a.u.).

As for “TTGGTGATTGAATCTGAACATGCTGGCCTTTGGGATGACTCGGAGTCACCTAGTGCAG”, the binding signal is 28400 fluorescence intensity (a.u.).

“GTGCATCACCAATCAAAACAGGAGGTGTTTGGAACTCCGTCGGAGTCACCTAGTGCAG”: the binding signal is 3870 fluorescence intensity (a.u.).

“TTGATACTCTGATGATTGTAAAGTAAATTGTTTGAAATTTCGGAGTCACCTAGTGCAG”: the binding signal was 9650 fluorescence intensity (a.u.).

In the case of “TACCTCGCGACTAATTGGGCCTCCACTAACACCTAGATTCCGGAGTCACCTAGTGCAG”, the binding signal is 4340 fluorescence intensity (a.u.).

As to “AGTGATTATTTATTGGAGTACGATTGAGACCCTTGGTACGCGGAGTCACCTAGTGCAG”, the binding signal was 33400 fluorescence intensity (a.u.).

Regarding “ATCCAATCATACTCCAAGATCTGAAGAGAAGGAGGGATTGCGGAGTCACCTAGTGCAG”, the binding signal was 11900 fluorescence intensity (a.u.).

“TCCACAGATTGAGGAATCCGAGCAACAAATATCCTAGTAGCGGAGTCACCTAGTGCAG”: the binding signal is 11900 fluorescence intensity (a.u.).

With “TTACAAGACTTTCAATTATTATCCACATTTATATAGATGTCGGAGTCACCTAGTGCAG”, the binding signal is 7150 fluorescence intensity (a.u.).
